Source: PubChem BioAssay (National Center for Advancing Translational Sciences (NCATS))
Only some compounds are listed: those with a hit (about 7.5% of all), similar ones and a draw of the others.
ELG1 genotox – qHTS screen for small molecules that induce genotoxicity in human embryonic kidney (HEK293T) cells expressing luciferase-tagged ELG1 | HEK293T ELG1-luciferase reporter, luminescence, 16 h | Potency, µM (doses to about 46 µM), inactives show top-dose activity change, positive = activation, most hits filed as activators | hit rate 1.3% among 330,000; note: % of control where 0% means no effect; nearly all actives have a fitted effect of over 60% in size
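Cells (2,000/well) expressing the ELG1-luciferase fusion are dosed by pin tool and kept 16 hr at 37 °C, 5% CO2. Signal comes from ONE-Glo luciferase reagent after 30 min at room temperature.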
Rab9 prom act – qHTS Assay for Rab9 Promoter Activators; Potency, µM (series often up to 9.22 µM), inactives show at the top dose activation, negative = inhibition, actives largely listed as activators; Huh7 Rab9 promoter-luciferase reporter, luminescence, 24 h; hit rate 2.8% among 320,000; note: % of control where 0% means no effect; nearly all actives have a fitted effect of over 60% in size
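Huh7 cells stably carrying Rab9 promoter–luciferase reporter, plated 1500 cells/well, compound added after 2 h and incubated 24 h at 37 °C; luciferase luminescence then read after 10 min with detection reagent.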
SMN2 splice enh – qHTS Assay for Enhancers of SMN2 Splice Variant Expression. HEK293 SMN2-luciferase splicing reporter, luminescence, 30-36 h. Potency, µM (highest dose often 46.1 µM), for the others: top-dose activity change, positive = activation, actives largely listed as activators. hit rate 2.8% among 210,000; note: % of control where 0% means no effect; nearly all actives have a fitted effect of over 55% in size
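HEK293 cells carry an SMN2 minigene-luciferase reporter in which exon 7 inclusion puts luciferase in frame. Cells were seeded at 2000 cells/well, attached for 10-12 hours, then exposed to compounds for 30-36 hours at 37C before ONE-Glo luminescence.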
FLuc counter – qHTS profiling assay for firefly luciferase inhibitor/activator using purifed enzyme and Km concentrations of substrates (counterscreen for miR-21 project) | Luciferin 4-monooxygenase (Photinus pyralis), P08659 | Potency, µM (doses to about 57.5 µM), for inactives: at the top dose activity change, negative = inhibition, actives largely listed as inhibitors | hit rate 6.9% among 360,000 | AID 588342, 2011 | purified FLuc, Km substrates, luminescence inhibition;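 note: plate controls were vehicle for no effect and reference inhibitor for full effect; nearly all actives have a fitted effect of over 55% in size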
Target sequence (P08659 whole entry, looked up): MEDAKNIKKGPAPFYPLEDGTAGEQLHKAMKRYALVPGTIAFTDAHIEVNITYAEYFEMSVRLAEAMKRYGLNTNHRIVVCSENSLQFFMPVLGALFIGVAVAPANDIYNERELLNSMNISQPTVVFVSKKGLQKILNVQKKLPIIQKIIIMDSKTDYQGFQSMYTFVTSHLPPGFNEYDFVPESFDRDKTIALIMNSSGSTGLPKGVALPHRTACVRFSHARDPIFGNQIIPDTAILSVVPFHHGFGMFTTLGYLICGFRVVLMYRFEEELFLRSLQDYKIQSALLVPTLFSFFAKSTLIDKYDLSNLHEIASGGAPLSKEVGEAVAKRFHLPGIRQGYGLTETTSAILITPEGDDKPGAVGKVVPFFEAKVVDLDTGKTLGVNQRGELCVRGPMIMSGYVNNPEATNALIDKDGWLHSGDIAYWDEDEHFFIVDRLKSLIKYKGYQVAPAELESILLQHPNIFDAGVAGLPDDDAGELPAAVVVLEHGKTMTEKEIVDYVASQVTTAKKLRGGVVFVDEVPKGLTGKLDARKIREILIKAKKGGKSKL
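Purified P. pyralis luciferase (10nM final) with 10uM D-luciferin and 10uM ATP (Km levels) in 50mM Tris acetate pH 7.5, 10mM Mg acetate, 0.01% Tween-20, 0.05% BSA; qHTS 6-point titration, ~60 µM downward; luminescence read.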
NPC1 promoter act – qHTS Assay for NPC1 Promoter Activators; Huh7 NPC1 promoter luciferase reporter, 24 h; Potency, µM (series often up to 9.22 µM), for the others: at the top dose activation, most hits filed as activators; hit rate 2.4% among 320,000; AID 485313, 2010; note: % of control where 0% means no effect; nearly all actives have a fitted effect of over 60% in size
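Readout is luciferase luminescence, reflecting NPC1 promoter activation in stably transfected Huh7 cells after 24 h compound exposure at 37 °C in reduced-serum medium with 10% FBS.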
An asterisk follows results filed as active; [ ] = dose if it differs, or a comment. Calls come from the whole dose curve; as a rule, active = well fitted curve in the direction sought with a large enough effect; inconclusive = small, poorly fitted or top-dose-only effect, or another doubt; inactive = no such curve, though single readings can be large; an effect the other way counts as inactive or inconclusive. Potency is the fitted concentration of half-maximal effect.

Results for c1ccc(Cc2nc(-c3ccccn3)no2)cc1 ?
ELG1 genotox: inconclusive; Rab9 prom act: 2.82µM*; SMN2 splice enh: 25.1µM*; FLuc counter: 23.9µM*; NPC1 promoter act: inconclusive

How did Cc1ccc(C2=Nc3ccccc3N=C(C(Cl)Cl)C2)cc1 do in these assays?
ELG1 genotox: inconclusive; Rab9 prom act: 3.16µM*; SMN2 splice enh: -67.1%; FLuc counter: 9.53µM*; NPC1 promoter act: 3.16µM*

How did COC(=O)C/C=C/[C@@H](C)[C@H](OC)c1c(Br)ccc2c1OCO2 do in these assays?
SMN2 splice enh: 4.2%

What do the screens show for `CC1CCN(CC(=O)Nc2ccc3c(c2)OCO3)CC1`?
ELG1 genotox: 5.8%; Rab9 prom act: 14.9%; FLuc counter: -9.6%; NPC1 promoter act: 12.4%

What do the screens show for `CC(C)c1ccccc1NCC(=O)N1CCN(Cc2ccccc2)CC1`?
ELG1 genotox: -7.6%; Rab9 prom act: 0.5%; FLuc counter: -0.9%; NPC1 promoter act: 0.5%

Results for COc1ccc(NC(=O)/C=C/c2cc(Br)ccc2OC)cc1 ?
ELG1 genotox: -7.3%; Rab9 prom act: 6.5%; SMN2 splice enh: -0.7%; FLuc counter: inconclusive; NPC1 promoter act: 12.3%

Results for Cc1ccc2nc(-c3ccncc3)c(NC3CCCCC3)n2c1 ?
ELG1 genotox: 4.4%; Rab9 prom act: -2.4%; SMN2 splice enh: 12.0%; FLuc counter: -8.7%; NPC1 promoter act: -3.7%

What do the screens show for `COc1ccc(C2(O)CCN(CC(=O)Nc3nc(-c4ccccc4)cs3)CC2)cc1`?
ELG1 genotox: -9.7%; Rab9 prom act: -3.2%; SMN2 splice enh: -52.6%; FLuc counter: -16.1%; NPC1 promoter act: -5.8%

How did Cc1ccc(-c2n[nH]c3c2C(c2cccc(O)c2)N(c2ccc(C(=O)O)cc2)C3=O)cc1 (configuration not stated) do in these assays?
ELG1 genotox: 0.9%; Rab9 prom act: -2.4%; SMN2 splice enh: 3.8%; FLuc counter: 8.49µM*; NPC1 promoter act: -2.5%

Results for COCCNc1oc(-c2ccc(C)cc2)nc1C#N ?
ELG1 genotox: 5.62µM*; Rab9 prom act: 3.55µM*; SMN2 splice enh: 10µM*; FLuc counter: 12µM*; NPC1 promoter act: inconclusive

Results for COc1ccc(-n2nc(C(=O)NCC(=O)N3CCN(c4ccc(F)cc4)CC3)c3ccccc3c2=O)c(OC)c1 ?
ELG1 genotox: 13.2%; Rab9 prom act: 21.7%; FLuc counter: 1.69µM*; NPC1 promoter act: 16.9%

What do the screens show for `CCOc1ccccc1NC(=O)c1cc2c(=O)n(Cc3cccnc3)ccc2nc1C`?
FLuc counter: 2.0%

How did CCn1c(C)cc(/C=C2/SC(=O)N(CC(=O)N3CCCC3)C2=O)c1C do in these assays?
ELG1 genotox: -9.4%; Rab9 prom act: 11.1%; FLuc counter: 21.3µM*; NPC1 promoter act: 7.7%

Results for O=c1oc(-c2ccc(Br)cc2)nc2ccccc12 ?
ELG1 genotox: inconclusive; Rab9 prom act: 3.16µM*; FLuc counter: inconclusive; NPC1 promoter act: 2.24µM*

Results for CCCC(=O)c1ccc(N2CCN(C(=O)OCC)CC2)c(F)c1 ?
ELG1 genotox: 0.8%; Rab9 prom act: 12.0%; SMN2 splice enh: -11.0%; FLuc counter: -11.7%; NPC1 promoter act: -0.4%

How did O=C(Nc1ccc(Br)cc1)c1cnc[nH]1 do in these assays?
ELG1 genotox: inconclusive; Rab9 prom act: 3.55µM*; FLuc counter: 23.9µM*; NPC1 promoter act: inconclusive

What do the screens show for `CSc1ccc(/C=C/C(=O)c2ccc(NC(=O)Cc3ccccc3)cc2)cc1`?
ELG1 genotox: -3.6%; Rab9 prom act: 4.1%; SMN2 splice enh: -10.0%; FLuc counter: 12µM*; NPC1 promoter act: 0.5%

How did Cc1ccc(Nc2nc(CSc3nnnn3C)cs2)cc1 do in these assays?
ELG1 genotox: inconclusive; Rab9 prom act: 2.82µM*; SMN2 splice enh: 11.2µM*; FLuc counter: 3.38µM*; NPC1 promoter act: 3.55µM*

How did Nc1ccc(N=Nc2ccc(-c3ccc(O)cc3)cc2)c2ccc(S(=O)(=O)O)cc12 do in these assays?
SMN2 splice enh: 2.4%[9.22 µM]

How did CC(NC(=O)C1CCN(S(=O)(=O)c2cccs2)CC1)c1cccc(Cl)c1 (configuration not stated) do in these assays?
ELG1 genotox: 0.1%; Rab9 prom act: 0.3%; NPC1 promoter act: -3.5%

Results for Cc1ccc(NC(=O)c2ccccc2F)nc1 ?
ELG1 genotox: 1.84µM*; Rab9 prom act: 0.708µM*; SMN2 splice enh: 7.94µM*; FLuc counter: 4.78µM*; NPC1 promoter act: 1.12µM*

How did CCc1ccc(-c2csc(NC(=O)C3=COCCO3)n2)cc1 do in these assays?
ELG1 genotox: inconclusive; Rab9 prom act: 0.794µM*; FLuc counter: 8.49µM*; NPC1 promoter act: 0.891µM*

What do the screens show for `Cc1ccc(C(=O)C(C)OC(=O)c2ccccc2[N+](=O)[O-])cc1` (configuration not stated)?
ELG1 genotox: 7.31µM*; Rab9 prom act: 1.58µM*; SMN2 splice enh: 12.6µM*; FLuc counter: 1.07µM*; NPC1 promoter act: 0.891µM*

What do the screens show for `O=c1cnnc(N/N=C/c2c[nH]c3ccccc23)[nH]1`?
ELG1 genotox: 5.0%; Rab9 prom act: -10.4%; SMN2 splice enh: -2.0%; FLuc counter: -0.6%; NPC1 promoter act: 2.2%

How did COc1cc2c(cc1OC)n(Cc1ccc([N+](=O)[O-])cc1)c(=O)n1nc(-c3ccccc3)nc21 do in these assays?
FLuc counter: 0.5%

Results for Cc1nnsc1C(=O)N1CCCC(Nc2ccc(F)c(F)c2)C1 (configuration not stated) ?
ELG1 genotox: 0.0%; Rab9 prom act: 0.0%; FLuc counter: -7.0%; NPC1 promoter act: -1.2%

What do the screens show for `O=C(c1cc(-c2ccccc2O)on1)N1CCCCC1`?
SMN2 splice enh: 20µM*; FLuc counter: 8.49µM*

How did C/C(=N\NC(=O)c1cc2ccccc2cc1O)c1cc2ccccc2o1 do in these assays?
ELG1 genotox: -11.3%; Rab9 prom act: 10.9%; FLuc counter: 15.1µM*; NPC1 promoter act: 20.1%

Results for COc1ccc(OCc2cc(C(=O)N(C)C(C)c3ccon3)no2)c(Cl)c1 (configuration not stated) ?
ELG1 genotox: inconclusive; Rab9 prom act: 2.51µM*; FLuc counter: 13.5µM*; NPC1 promoter act: inconclusive

What do the screens show for `COc1cc(Br)c(/C=C/c2ccc3cccc(O)c3n2)cc1OC`?
ELG1 genotox: inconclusive; Rab9 prom act: -2.5%[1.84 µM]; FLuc counter: inconclusive; NPC1 promoter act: 16.7%

Results for O=C1Nc2ccccc2S/C1=C/Nc1cccc(Cl)c1 ?
ELG1 genotox: inconclusive; Rab9 prom act: 4.47µM*; SMN2 splice enh: -3.0%; FLuc counter: 8.49µM*; NPC1 promoter act: inconclusive

What do the screens show for `Cc1cc(C(=O)CSc2nc3ccc(Cl)cc3[nH]2)c(C)n1C`?
ELG1 genotox: -0.2%; Rab9 prom act: 0.7%; SMN2 splice enh: 19.2%; FLuc counter: -16.7%; NPC1 promoter act: -1.5%
